Laboratory results taken from PubChem BioAssay AID1159580 (chemical genetic matrix, 2015).
The whole screen tested about 5,500 compounds, of which about 2,000 (36%) were called active. Inconclusive results (about 18%) are left out. No stated cut-off is given here; in the data, active means normalized growth mostly below about 0.91 (no sharp cut-off); inconclusive means no clear call, values can overlap the other calls; inactive means mostly above about 0.92. This is one part of the list.

Experiment: chemical genetic growth profiling, strain panel (AID 1159580);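 further: tested at 20 µM; growth read once vehicle control cultures reached saturation at 30 °C; 1 = growth at the plate median or of vehicle wells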
Details: growth OD
[1] = S. cerevisiae deletion strains, locus YDL101C, strain DUN1, stronger effect = lower value
[2] = S. cerevisiae deletion strains, locus YHR030C, strain SLT2, stronger effect = lower value
[3] = S. cerevisiae deletion strains, locus YAL013W, strain DEP1, stronger effect = lower value
[4] = S. cerevisiae deletion strains, locus YBR229C, strain ROT2, stronger effect = lower value
[5] = S. cerevisiae deletion strains, locus YDR150W, strain NUM1, stronger effect = lower value
[6] = S. cerevisiae deletion strains, locus YEL061C, strain CIN8, stronger effect = lower value
[7] = S. cerevisiae deletion strains, locus YGR078C, strain PAC10, stronger effect = lower value
[8] = S. cerevisiae deletion strains, locus YGR229C, strain SMI1, stronger effect = lower value
[9] = S. cerevisiae deletion strains, locus YHR087W, strain rtc3, stronger effect = lower value
[10] = S. cerevisiae deletion strains, locus YJL187C, strain SWE1, stronger effect = lower value
[11] = S. cerevisiae deletion strains, locus YJR043C, strain POL32, stronger effect = lower value
[12] = S. cerevisiae deletion strains, locus YJR075W, strain HOC1, stronger effect = lower value
[13] = S. cerevisiae deletion strains, locus YLR039C, strain RIC1, stronger effect = lower value
[14] = S. cerevisiae deletion strains, locus YLR058C, strain SHM2 (second series), stronger effect = lower value
[15] = S. cerevisiae deletion strains, locus YLR085C, strain ARP6, stronger effect = lower value
[16] = S. cerevisiae deletion strains, locus YLR262C, strain YPT6, stronger effect = lower value
[17] = S. cerevisiae deletion strains, locus YML094W, strain GIM5, stronger effect = lower value
[18] = S. cerevisiae deletion strains, locus YMR219W, strain ESC1, stronger effect = lower value
[19] = S. cerevisiae deletion strains, locus YMR263W, strain SAP30, stronger effect = lower value
[20] = S. cerevisiae deletion strains, locus YNL153C, strain GIM3, stronger effect = lower value
[21] = S. cerevisiae deletion strains, locus YNL298W, strain CLA4 (second series), stronger effect = lower value
[22] = S. cerevisiae deletion strains, locus YNL322C, strain KRE1, stronger effect = lower value
[23] = S. cerevisiae deletion strains, locus YNR030W, strain Alg12, stronger effect = lower value
[24] = S. cerevisiae deletion strains, locus YOL006C, strain TOP1, stronger effect = lower value
[25] = S. cerevisiae deletion strains, locus YPL055C, strain LGE1, stronger effect = lower value
[26] = S. cerevisiae deletion strains, locus YPL241C, strain CIN2, stronger effect = lower value
[27] = S. cerevisiae deletion strains, locus YPR135W, strain CTF4, stronger effect = lower value
[28] = S. cerevisiae strains, strain wild type, stronger effect = lower value

Measured: normalized growth

O=C(NNc1ccc(I)cc1)c1cc(Cl)cc(Cl)c1
active: S. cerevisiae deletion strains, locus YFR019W, strain FAB1, stronger effect = lower value 0.767 | [2] 0.536 | S. cerevisiae deletion strains, locus YLR113W, strain HOG1, stronger effect = lower value 0.498 | S. cerevisiae deletion strains, locus YPL256C, strain CLN2, stronger effect = lower value 0.749
inactive: S. cerevisiae deletion strains, locus YAR019C, strain CDC15, stronger effect = lower value 0.949 | S. cerevisiae deletion strains, locus YBL105C, strain PKC1, stronger effect = lower value 0.965 | S. cerevisiae deletion strains, locus YBR135W, strain CKS1, stronger effect = lower value 0.953 | S. cerevisiae deletion strains, locus YBR136W, strain MEC1, stronger effect = lower value 0.953 | S. cerevisiae deletion strains, locus YBR160W, strain CDC28, stronger effect = lower value 0.948 | S. cerevisiae deletion strains, locus YDL017W, strain CDC7, stronger effect = lower value 0.961 | S. cerevisiae deletion strains, locus YDL028C, strain MPS1, stronger effect = lower value 0.94 | [1] 0.987 | S. cerevisiae deletion strains, locus YDL108W, strain KIN28, stronger effect = lower value 0.943 | S. cerevisiae deletion strains, locus YDL132W, strain cdc53, stronger effect = lower value 0.95 | S. cerevisiae deletion strains, locus YDL214C, strain PRR2, stronger effect = lower value 0.88 | S. cerevisiae deletion strains, locus YDR052C, strain DBF4, stronger effect = lower value 0.952 | S. cerevisiae deletion strains, locus YDR054C, strain cdc34, stronger effect = lower value 0.955 | S. cerevisiae deletion strains, locus YDR226W, strain ADK1, stronger effect = lower value 0.929 | S. cerevisiae deletion strains, locus YDR477W, strain SNF1, stronger effect = lower value 0.731 | S. cerevisiae deletion strains, locus YER123W, strain YCK3, stronger effect = lower value 0.651 | S. cerevisiae deletion strains, locus YER133W, strain GLC7, stronger effect = lower value 0.909 | S. cerevisiae deletion strains, locus YFL009W, strain cdc4, stronger effect = lower value 0.938 | S. cerevisiae deletion strains, locus YFL029C, strain CAK1, stronger effect = lower value 0.956 | S. cerevisiae deletion strains, locus YFR003C, strain YPI1, stronger effect = lower value 0.967 | S. cerevisiae deletion strains, locus YFR028C, strain CDC14, stronger effect = lower value 0.931 | S. cerevisiae deletion strains, locus YGR040W, strain KSS1, stronger effect = lower value 0.809 | S. cerevisiae deletion strains, locus YGR052W, strain FMP48, stronger effect = lower value 0.832 | S. cerevisiae deletion strains, locus YGR092W, strain DBF2, stronger effect = lower value 0.78 | S. cerevisiae deletion strains, locus YHR079C, strain IRE1, stronger effect = lower value 0.918 | S. cerevisiae deletion strains, locus YHR082C, strain KSP1, stronger effect = lower value 0.848 | S. cerevisiae deletion strains, locus YHR205W, strain SCH9, stronger effect = lower value 0.746 | S. cerevisiae deletion strains, locus YIL147C, strain SLN1, stronger effect = lower value 0.955 | S. cerevisiae deletion strains, locus YJL095W, strain BCK1, stronger effect = lower value 0.695 | S. cerevisiae deletion strains, locus YJL157C, strain FAR1, stronger effect = lower value 0.94 | S. cerevisiae deletion strains, locus YJR016C, strain ILV3, stronger effect = lower value 0.971 | S. cerevisiae deletion strains, locus YJR066W, strain TOR1 (second series), stronger effect = lower value 0.865 | S. cerevisiae deletion strains, locus YJR066W, strain TOR1, stronger effect = lower value 0.771 | S. cerevisiae deletion strains, locus YKL048C, strain ELM1, stronger effect = lower value 0.889 | S. cerevisiae deletion strains, locus YKL067W, strain YNK1, stronger effect = lower value 0.906 | S. cerevisiae deletion strains, locus YKL101W, strain HSL1, stronger effect = lower value 0.842 | S. cerevisiae deletion strains, locus YKL193C, strain SDS22, stronger effect = lower value 0.96 | S. cerevisiae deletion strains, locus YKL203C, strain TOR2, stronger effect = lower value 0.926 | S. cerevisiae deletion strains, locus YLR403W, strain SFP1, stronger effect = lower value 0.842 | S. cerevisiae deletion strains, locus YML070W, strain DAK1, stronger effect = lower value 0.849 | S. cerevisiae deletion strains, locus YMR001C, strain CDC5, stronger effect = lower value 0.953 | S. cerevisiae deletion strains, locus YMR205C, strain PFK2 (second series), stronger effect = lower value 0.904 | S. cerevisiae deletion strains, locus YMR277W, strain FCP1, stronger effect = lower value 0.931 | S. cerevisiae deletion strains, locus YNL006W, strain LST8, stronger effect = lower value 0.972 | S. cerevisiae deletion strains, locus YNL020C, strain ARK1, stronger effect = lower value 0.901 | S. cerevisiae deletion strains, locus YNL161W, strain CBK1, stronger effect = lower value 0.97 | S. cerevisiae deletion strains, locus YNL183C, strain NPR1, stronger effect = lower value 0.889 | S. cerevisiae deletion strains, locus YNL207W, strain RIO2, stronger effect = lower value 0.963 | S. cerevisiae deletion strains, locus YNL222W, strain SSU72, stronger effect = lower value 0.946 | S. cerevisiae deletion strains, locus YOL078W, strain AVO1, stronger effect = lower value 0.955 | S. cerevisiae deletion strains, locus YOL136C, strain PFK27, stronger effect = lower value 0.864 | S. cerevisiae deletion strains, locus YOR061W, strain CKA2, stronger effect = lower value 0.715 | S. cerevisiae deletion strains, locus YOR119C, strain RIO1, stronger effect = lower value 0.79 | S. cerevisiae deletion strains, locus YOR231W, strain MKK1, stronger effect = lower value 0.884 | S. cerevisiae deletion strains, locus YOR329C, strain SCD5, stronger effect = lower value 0.976 | S. cerevisiae deletion strains, locus YPL031C, strain PHO85, stronger effect = lower value 0.81 | S. cerevisiae deletion strains, locus YPL153C, strain RAD53, stronger effect = lower value 0.84 | S. cerevisiae deletion strains, locus YPL204W, strain HRR25, stronger effect = lower value 0.832 | S. cerevisiae deletion strains, locus YPL209C, strain IPL1, stronger effect = lower value 0.956 | S. cerevisiae deletion strains, locus YPR025C, strain CCL1, stronger effect = lower value 0.959 | S. cerevisiae deletion strains, locus YPR106W, strain ISR1, stronger effect = lower value 0.957 | S. cerevisiae deletion strains, locus YPR111W, strain DBF20, stronger effect = lower value 0.929 | S. cerevisiae deletion strains, strain NNK1, stronger effect = lower value 0.97 | S. cerevisiae deletion strains, strain TSCII, stronger effect = lower value 0.946

COCCCNC(=S)Nc1ccc(C)cc1C
inactive: [3] 0.985 | [4] 0.974 | [1] 0.968 | [5] 0.966 | [6] 1.01 | [7] 0.98 | [8] 0.986 | [2] 0.974 | [9] 1.04 | [10] 0.993 | [11] 0.977 | [12] 1 | [13] 0.975 | [14] 0.982 | [15] 0.921 | [16] 0.961 | [17] 1 | [18] 0.99 | [19] 0.999 | [20] 0.986 | [21] 0.97 | [22] 0.981 | [23] 1 | [24] 0.923 | [25] 1.01 | [26] 0.973 | [27] 0.917 | [28] 0.987

Cc1ccc(-n2cccc2)c(NC(=S)Nc2ccc(Br)cc2OC(F)(F)F)c1
inactive: [3] 0.978 | [4] 1 | [1] 1.02 | S. cerevisiae deletion strains, locus YDL134C, strain PPH21, stronger effect = lower value 1.01 | [5] 0.892 | [6] 0.988 | [7] 0.973 | [8] 1.03 | [9] 1.02 | [10] 0.987 | [11] 1.03 | [12] 0.972 | [14] 1.01 | [17] 0.904 | [18] 1.01 | [19] 0.964 | [20] 0.979 | [22] 1.01 | [23] 0.925 | [24] 0.796 | [25] 0.882 | [26] 0.92 | [27] 0.679 | [28] 0.998
active: [2] 0.558 | [13] 0.621 | [15] 0.658 | [16] 0.587 | [21] 0.757
